# Source: the supplement of paper PMC3334620
# Over roughly 33,000 sequences, “E-score (-0.5 to 0.5)” has its median near -0.056; the highest 2% begin near 0.38. The full list was thinned out, with the highest values kept by preference.
# Molecular target: Stb4 (UniProt P50104)
# Experiment: PBM E-score (8-mer binding enrichment) (E-score (-0.5 to 0.5)); higher = stronger / more preferred TF binding
# Settings: protein concentration: 200 nM; construct: GST-DNA-binding domain
# Description: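 Universal 'all 10-mer' protein binding microarrays (Agilent AMADID 015681) probed with GST-tagged S. cerevisiae TFs (full-length or DBD) made by in vitro transcription/translation (PURExpress), about 100-200 nM. Bound TF was detected with fluorescent anti-GST. Each ungapped 8-mer (which stands for itself and its reverse complement) is scored by the PBM enrichment score (E-score), a modified Wilcoxon-Mann-Whitney statistic from -0.5 to +0.5, computed with the Universal PBM Analysis Suite. Scale: above 0.35 generally sequence-specific binding.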
# UniProt P50104, sequence (P50104 whole entry): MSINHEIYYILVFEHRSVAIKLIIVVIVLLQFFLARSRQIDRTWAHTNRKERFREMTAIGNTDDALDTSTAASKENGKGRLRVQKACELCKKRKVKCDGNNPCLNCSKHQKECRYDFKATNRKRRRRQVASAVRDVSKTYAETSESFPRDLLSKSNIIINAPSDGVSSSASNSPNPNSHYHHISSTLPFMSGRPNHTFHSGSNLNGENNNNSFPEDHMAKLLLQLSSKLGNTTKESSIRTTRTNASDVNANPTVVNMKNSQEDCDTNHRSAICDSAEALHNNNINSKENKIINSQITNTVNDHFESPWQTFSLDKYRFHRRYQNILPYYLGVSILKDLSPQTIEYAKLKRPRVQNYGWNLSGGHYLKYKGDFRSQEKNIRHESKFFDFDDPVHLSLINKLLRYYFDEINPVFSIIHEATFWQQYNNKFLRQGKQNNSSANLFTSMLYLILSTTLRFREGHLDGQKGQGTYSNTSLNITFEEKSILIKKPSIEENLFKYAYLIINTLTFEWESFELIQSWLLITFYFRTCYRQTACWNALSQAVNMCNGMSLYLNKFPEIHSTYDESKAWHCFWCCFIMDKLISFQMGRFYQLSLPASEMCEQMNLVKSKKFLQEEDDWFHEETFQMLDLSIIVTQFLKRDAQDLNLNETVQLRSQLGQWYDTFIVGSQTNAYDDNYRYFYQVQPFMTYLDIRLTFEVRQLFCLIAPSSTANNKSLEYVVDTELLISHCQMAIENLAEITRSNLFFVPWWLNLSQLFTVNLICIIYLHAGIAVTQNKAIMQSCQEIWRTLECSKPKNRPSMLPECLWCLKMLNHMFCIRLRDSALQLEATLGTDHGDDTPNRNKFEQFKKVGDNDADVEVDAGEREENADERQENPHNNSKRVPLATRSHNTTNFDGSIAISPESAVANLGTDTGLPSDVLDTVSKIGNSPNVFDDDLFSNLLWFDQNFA
row,Sequence,PBM E-score
1,GATCGGTA,0.407
2,AGGGCTGC,-0.134
3,CCAGCCCC,-0.0533
4,GGGGAAGA,-0.186
5,AGTTCACA,-0.153
6,ACTGCCCG,0.123
7,CGGATCCC,0.38
8,ACCGAGTA,0.321
9,CCTAGTAG,-0.0242
10,TCAACCGA,0.291
11,TGCCGGAA,0.419
12,AAAGCCAG,-0.246
13,GTCCGGAA,0.373
14,GTTCGGTA,0.425
15,CGTATTGA,-0.271
16,TCGAAAAA,-0.00854
17,GCGCATTA,0.00939
18,AGGATACC,0.0351
19,ATCGGGAA,0.412
20,CCCCGCTC,-0.0289
21,ATTTATGC,-0.126
22,ATTACCCA,-0.0268

row,Sequence,PBM E-score
1,GCCTCGCC,0.0101
2,GTTCGGCA,0.418
3,ATATCCAG,-0.114
4,CACCGGAA,0.412
5,CTGGGATC,-0.0424
6,ACGAGCTC,0.0375
7,CCCCGAGG,0.375
8,CCGAAAGG,0.363
9,CTGTGGGA,-0.145
10,TATCCAAA,-0.184
11,AGCATCCG,0.419
12,AACTCGCA,-0.278
13,CGGATAAA,0.465
14,CCCGAGTA,0.383
15,CTGGCAGC,-0.168
16,AGGATCCG,0.395
17,CGCTATAC,0.0197
18,CATTTAGA,-0.00372
19,CTCCTGGC,-0.113
20,GTGCGGAA,0.289
21,CGAGTAAC,0.166
22,GGGGATAA,0.00287

row,Sequence,PBM E-score
1,ACGAAATC,-0.0845
2,AGGAGAAC,-0.179
3,CGTTCTCC,-0.0997
4,ACTTCCTG,-0.0685
5,AAACTGTG,-0.12
6,GAACAGGA,-0.0169
7,CAGAGTGA,-0.0625
8,AAGGCCTT,-0.207
9,CCCAGTGC,-0.0453
10,CCAGCCGA,0.322
11,ACGATTCT,-0.05
12,CTTCGGCC,0.218
13,CGCGGGAG,0.172
14,ACGAGAGC,-0.151
15,GCACGGAC,0.13
16,ACCCTCGA,-0.165
17,AGTATCCC,-0.0361
18,GATCTTGC,0.0905
19,ACAACCTC,-0.114
20,AAGACTCC,-0.0274
21,GCCGGAAC,0.428
22,GAGGAGGC,-0.196

row,Sequence,PBM E-score
1,CAATGCGG,0.0433
2,GATTGCTA,-0.122
3,TCCTCCAA,-0.181
4,ATTAACAC,0.00046
5,AAAAGGAG,-0.0435
6,ATCCGACG,0.452
7,CAGCCGAA,0.392
8,GCTCCAAC,-0.111
9,ACTCCGAT,0.242
10,GGAGCGGA,0.26
11,AATTTCCG,0.425
12,TAGTTTGA,-0.121
13,GAGACGCA,0.0275
14,CCGAAAAC,0.41
15,GTTCCGTA,0.314
16,CTGATGTC,0.0602
17,AAGCGGCA,0.133
18,ATTCCGAA,0.464
19,GATTTTAC,0.0329
20,CCCCGGAA,0.27
21,ATCTTAAG,-0.187
22,CGGAAACC,0.347

row,Sequence,PBM E-score
1,CGCGAACC,0.166
2,AGATACAC,-0.107
3,ATGCTGTC,-0.134
4,AACCGGAA,0.377
5,GCTTCGTA,-0.25
6,ACTCAGTG,-0.208
7,ACTGATAC,0.0597
8,ATGCTCGG,0.404
9,CCGGATAG,0.424
10,CCCGCCAG,0.0645
11,GAATCTTA,-0.0785
12,CACGGTCA,-0.197
13,CCCGAGTC,0.395
14,AATTCGGT,0.278
15,ATTACACA,-0.13
16,AAGGTACA,-0.341
17,AATGTCTG,0.0612
18,AGGAAGTC,-0.19
19,ACCCGAAG,0.424
20,TGGGATAA,-0.182
21,TAGGATCA,-0.0704
